From PubChem BioAssay (NCI) come the findings set out here.

Molecules are shown by their SMILES. About 83,000 compounds went through this panel and 20% of them were active in at least one assay; those are over-represented in the sample as a whole.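 Single-concentration screen, 48 h exposure, 96-well plates. Endpoint: percent growth. Below 10 = active.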 A number with no mark means an inactive call. Activity calls are given as the source filed them.

This assay concerns HL-60(TB) leukemia. Description: NCI-60 one-dose screen, 48 h (100 = growth as untreated, 0 = no growth, -100 = all killed). The note with it: 10 µM unless noted.
Take `CCCCCCNC(=O)Oc1ccc(/C(=C(/C)c2ccc(OC)cc2)c2ccc(OCCN3CCCCCC3)cc2)cc1`: the growth is -0.81% (active). The value for `CCCCOc1ccc(S(=O)(=O)N2CCN(c3nc(C)cc(N4CCOCC4)n3)CC2)cc1` was 20.3%.

As to `NS(=O)(=O)c1ccc(Nc2nc(N/N=C/c3ccc([N+](=O)[O-])cc3)nc(Nc3ccccc3)n2)cc1`, the growth is 35%. The same measure for `O=C(CCCCCCN1CC(=O)N2[C@@H](c3cccc(Br)c3)c3[nH]c4ccccc4c3C[C@H]2C1=O)NO`: 6.52% (active).
